# From PubChem BioAssay
# For some of these results: Measured potencies and affinities stand elsewhere. Active and inactive are the calls of the source.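 Rule for the calls, unless noted: active = luciferase signal above three times the same-plate solvent-only control wells; inactive = the rest.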
# Key:
# [1] = target: 6-phosphogluconate dehydrogenase, decarboxylating (Homo sapiens) (UniProt P52209); assay: inhibition of human phosphogluconate dehydrogenase – biochemical, recombinant enzyme, NADPH absorbance, primary screen (AID 1159550;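 active = at least 20% inhibition of 6-phosphogluconate dehydrogenase activity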); details: recombinant 6PGD, NADPH absorbance 341 nm; at 10 µM; stronger effect = higher value
# [2] = EMT-state selective cytotoxicity in co-culture – imaging, PC-3E GFP, TEM4-18 mCherry, primary screen (AID 1345086;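 active = compounds killing one labelled cell type while sparing the other, by normalised counts and ratio limits, not self-fluorescent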;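 for all read-outs here: cells exposed to compound for 72 h before imaging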;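 for red/green cell ratio (normalised): normalised mesenchymal count divided by normalised epithelial count so high means epithelial killing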); details: PC-3E GFP / TEM4-18 mCherry co-culture, imaging cell counts, at 1 µM; for red/green cell ratio (normalised): actives lie on both sides
# [3] = tested on: Aerobactin synthetase IucA (Klebsiella pneumoniae hvKP1); assay: IucA enzyme inhibition, primary screen, biochemical, Spectrum library (AID 1346200; call rule not given here;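 note: 100% = wells without compound and 0% = wells lacking enzyme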); details: malachite green pyrophosphate, A620, at 8 µM, stronger effect = lower value
# [4] = target: Mitogen-activated protein kinase 7 (Homo sapiens) (UniProt Q13164); assay: Gal4-ERK5 driven luciferase induction – cell-based, HTS, primary screen (AID 1508626); details: HeLa Gal4-ERK5 transactivation, 18 h, at 5 µM, stronger effect = higher value;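 note: luciferase driven by Gal4-ERK5 fusion binding five Gal4 sites before minimal TATA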
# [5] = blockers of polyQ-driven CASP3 activation – cell-based (AID 1583); details: polyglutamine-induced caspase-3 activation, cell assay; stronger effect = higher value;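 tested at 10 µM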
# [6] = yeast 75Q aggregation reduction – 75Q-TubU reporter (AID 1593); details: Yeast 75Q polyglutamine aggregation reporter
# [7] = restoration of touch response, mutant HTT neurons – whole organism, C. elegans mechanosensory neurons, N-terminal huntingtin (AID 1599); details: C. elegans polyQ-huntingtin mechanosensory neurons, stronger effect = higher value
# [8] = blockers of cytochrome c efflux from mitochondria – biochemical, purified mitochondria (AID 1603); details: stronger effect = lower value;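 note: mouse liver mitochondria challenged with calcium chloride; signal normalized to the plate average as 100%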
# [9] = polyglutamine aggregate formation blockers (AID 1604); details: polyglutamine-induced protein aggregation inhibition assay; stronger effect = higher value; tested at 2.5 µM
# [10] = glutamate transport activators, MN-1 cells, MN-1 cell line (AID 1612); details: MN-1 motor neuron cells, stronger effect = higher value;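 note: tested at 1 µM final; 0% = mean of DMSO vehicle wells on each plate; positive means more glutamate uptake than control and negative means less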
# [11] = 75Q-TubH aggregate inhibition, S. cerevisiae, yeast (AID 1616); details: S. cerevisiae 75Q-TubH polyglutamine aggregation suppression; stronger effect = higher value
# [12] = measured here: epithelial PC-3E GFP cell survival
# [13] = measured here: mesenchymal TEM4-18 mCherry cell survival
# [14] = counts scaled to control wells, 1 = unselective
# Mitogen-activated protein kinase 7 (Homo sapiens), sequence (Q13164 whole entry, looked up, the tested form may be a part): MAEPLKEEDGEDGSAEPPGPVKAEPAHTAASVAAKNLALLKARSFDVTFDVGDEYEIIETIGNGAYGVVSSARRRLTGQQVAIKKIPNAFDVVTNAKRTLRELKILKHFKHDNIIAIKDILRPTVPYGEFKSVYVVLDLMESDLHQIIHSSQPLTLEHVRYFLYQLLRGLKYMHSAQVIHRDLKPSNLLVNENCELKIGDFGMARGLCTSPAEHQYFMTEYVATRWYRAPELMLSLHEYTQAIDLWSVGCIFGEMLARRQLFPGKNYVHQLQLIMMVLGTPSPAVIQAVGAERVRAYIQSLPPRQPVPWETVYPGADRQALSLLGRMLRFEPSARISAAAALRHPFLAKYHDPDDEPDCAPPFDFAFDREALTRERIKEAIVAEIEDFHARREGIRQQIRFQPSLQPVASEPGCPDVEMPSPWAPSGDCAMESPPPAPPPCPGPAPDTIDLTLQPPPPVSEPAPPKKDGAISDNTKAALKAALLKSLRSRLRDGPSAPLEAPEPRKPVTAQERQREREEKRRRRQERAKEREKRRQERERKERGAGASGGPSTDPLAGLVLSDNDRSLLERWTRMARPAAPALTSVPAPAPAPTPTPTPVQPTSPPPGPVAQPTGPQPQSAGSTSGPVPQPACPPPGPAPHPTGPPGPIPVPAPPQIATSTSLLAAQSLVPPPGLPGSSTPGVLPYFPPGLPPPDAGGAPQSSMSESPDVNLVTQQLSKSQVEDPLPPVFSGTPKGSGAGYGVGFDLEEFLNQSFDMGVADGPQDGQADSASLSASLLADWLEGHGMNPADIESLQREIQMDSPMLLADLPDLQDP
# 6-phosphogluconate dehydrogenase, decarboxylating (Homo sapiens), sequence (P52209 whole entry, looked up): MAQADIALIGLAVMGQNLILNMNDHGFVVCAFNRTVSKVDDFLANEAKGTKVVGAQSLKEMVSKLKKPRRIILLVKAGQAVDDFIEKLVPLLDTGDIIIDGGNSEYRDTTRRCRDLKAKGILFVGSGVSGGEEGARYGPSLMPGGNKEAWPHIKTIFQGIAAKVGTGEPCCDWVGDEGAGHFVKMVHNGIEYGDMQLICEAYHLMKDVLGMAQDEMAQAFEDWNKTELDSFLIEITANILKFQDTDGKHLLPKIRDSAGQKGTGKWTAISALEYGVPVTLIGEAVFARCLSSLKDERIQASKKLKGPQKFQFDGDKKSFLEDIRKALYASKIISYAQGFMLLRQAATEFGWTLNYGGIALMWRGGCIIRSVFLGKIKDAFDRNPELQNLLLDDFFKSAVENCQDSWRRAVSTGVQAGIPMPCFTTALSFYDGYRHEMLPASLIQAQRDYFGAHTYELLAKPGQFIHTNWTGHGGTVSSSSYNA
structure (smiles),measurement,setting,value
COc1cc2c(cc1O)CCNC2C (stereo not drawn),inhibition,[1],-21.7% (inactive)
same,red/green cell ratio (normalised),[2],0.92 (inactive)
same,normalised cell number,[2]; [12],1
same,normalised cell number,[2]; [13],0.92
same,activity remaining,[3],107% (inactive)
same,luciferase signal,[4],120 AU (inactive)
O=C1c2ccccc2-c2cccc3cccc1c23,inhibition,[1],-2.36% (inactive)
same,red/green cell ratio (normalised),[2]; [14],0.82 (inactive)
same,normalised cell number,[2]; [12],1.23
same,normalised cell number,[2]; [13],1.01
same,activity remaining,[3],106% (inactive)
same,luciferase signal,[4],64 AU (inactive)
C=C(C)c1cc2cc(C(C)=O)c(O)cc2o1,inhibition,[1],13.2% (inactive)
same,red/green cell ratio (normalised),[2],0.8 (inactive)
same,normalised cell number,[2]; [12],1.14
same,normalised cell number,[2]; [13],0.92
same,activity remaining,[3],104% (inactive)
same,luciferase signal,[4],64 AU (inactive)
CC(=O)C1CCC2C3CCC4C[C@H](O)CCC4(C)C3C[C@H](O)C12C (stereo partly drawn),inhibition,[1],-3.34% (inactive)
same,red/green cell ratio (normalised),[2],1.12 (inactive)
same,normalised cell number,[2]; [12],0.99
same,normalised cell number,[2]; [13],1.11
same,activity remaining,[3],112% (inactive)
same,luciferase signal,[4],32 AU (inactive)
CC(C)c1ccc2c(c1O)CC[C@H]1C3=C(CC[C@]21C)C(=O)OC3,inhibition,[1],-50.6% (inactive)
same,red/green cell ratio (normalised),[2],0.95 (inactive)
same,normalised cell number,[2]; [12],1.07
same,normalised cell number,[2]; [13],1.02
same,activity remaining,[3],90.4% (inactive)
same,luciferase signal,[4],64 AU (inactive)
COC(=O)NC(=S)Nc1ccccc1NC(=S)NC(=O)OC,inhibition,[1],-13.9% (inactive)
same,red/green cell ratio (normalised),[2],0.85 (inactive)
same,normalised cell number,[2]; [12],1.16
same,normalised cell number,[2]; [13],0.98
same,activity remaining,[3],110% (inactive)
same,luciferase signal,[4],8 AU (inactive)
NC(=O)c1ccc(N)nc1,inhibition,[1],1.26% (inactive)
same,red/green cell ratio (normalised),[2],0.93 (inactive)
same,normalised cell number,[2]; [12],1.22
same,normalised cell number,[2]; [13],1.14
same,activity remaining,[3],120% (inactive)
same,luciferase signal,[4],24 AU (inactive)
COc1c2c(cc3c1OCO3)CC[N+](C)=C2,inhibition,[1],8.25% (inactive)
same,red/green cell ratio (normalised),[2]; [14],1.03 (inactive)
same,normalised cell number,[2]; [12],0.97
same,normalised cell number,[2]; [13],1
same,activity remaining,[3],99.6% (inactive)
same,luciferase signal,[4],20 AU (inactive)
N#Cc1c(Cl)c(Cl)c(Cl)c(C#N)c1Cl,inhibition,[1],-66.6% (inactive)
same,red/green cell ratio (normalised),[2],0.93 (inactive)
same,normalised cell number,[2]; [12],0.04
same,normalised cell number,[2]; [13],0.04
same,activity remaining,[3],108% (inactive)
same,luciferase signal,[4],604 AU (active)
O=C1NC(=O)C(=O)C(=O)N1,inhibition,[1],-13.9% (inactive)
same,red/green cell ratio (normalised),[2],0.89 (inactive)
same,normalised cell number,[2]; [12],1.09
same,normalised cell number,[2]; [13],0.98
same,activity remaining,[3],123% (inactive)
same,luciferase signal,[4],44 AU (inactive)
O=C1C=C2C(=CCOC2O)O1 (stereo not drawn),inhibition,[5],71.1%
same,score,[6],1.15
same,rescue above control,[7],-6.1
same,cytochrome c release ratio,[8],0.78
same,inhibition of aggregation,[9],0%
same,glutamate uptake change,[10],-4.18%
same,aggregation suppression score,[11],0.84
same,inhibition,[1],4.22% (inactive)
same,red/green cell ratio (normalised),[2],0.44 (inactive)
same,normalised cell number,[2]; [12],0.14
same,normalised cell number,[2]; [13],0.06
same,activity remaining,[3],124% (inactive)
same,luciferase signal,[4],3170 AU (active)
CCOC(=O)C1C(C=C(C)C)C1(C)C (stereo not drawn),inhibition,[1],-0.74% (inactive)
same,red/green cell ratio (normalised),[2],0.99 (inactive)
same,normalised cell number,[2]; [12],1.19
same,normalised cell number,[2]; [13],1.18
same,activity remaining,[3],107% (inactive)
same,luciferase signal,[4],60 AU (inactive)
COc1cc2c(cc1-c1cc3cc4ccoc4cc3oc1=O)OCO2,inhibition,[1],0.213% (inactive)
same,red/green cell ratio (normalised),[2],0.88 (inactive)
same,normalised cell number,[2]; [12],0.99
same,normalised cell number,[2]; [13],0.87
same,activity remaining,[3],113% (inactive)
same,luciferase signal,[4],44 AU (inactive)
CC(C)=CCCC1(C)C=Cc2c(O)c3c(c(CC=C(C)C)c2O1)OC12C(=CC4CC1C(C)(C)OC2(C/C=C(/C)C(=O)O)C4O)C3=O (stereo not drawn),inhibition,[1],3.01% (inactive)
same,red/green cell ratio (normalised),[2],0.97 (inactive)
same,normalised cell number,[2]; [12],0.89
same,normalised cell number,[2]; [13],0.87
same,activity remaining,[3],106% (inactive)
same,luciferase signal,[4],88 AU (inactive)
CC(=O)CC1CCCCN1 (stereo not drawn),inhibition,[1],16.3% (inactive)
same,red/green cell ratio (normalised),[2]; [14],1.09 (inactive)
same,normalised cell number,[2]; [12],0.99
same,normalised cell number,[2]; [13],1.09
same,activity remaining,[3],107% (inactive)
same,luciferase signal,[4],48 AU (inactive)
COC(=O)[C@]1(C)CC[C@]2(C)CC[C@]3(C)C4=CC=C5C(=CC(=O)C(O)=C5C)[C@]4(C)CC[C@@]3(C)[C@@H]2C1,inhibition,[1],9.49% (inactive)
same,red/green cell ratio (normalised),[2],0.14 (inactive)
same,normalised cell number,[2]; [12],0.01
same,normalised cell number,[2]; [13],0
same,activity remaining,[3],87.2% (inactive)
same,luciferase signal,[4],152 AU (inactive)
CN1CCCCC1c1ccc(-c2cccnc2)nc1 (stereo not drawn),inhibition,[1],-0.658% (inactive)
same,red/green cell ratio (normalised),[2]; [14],1.09 (inactive)
same,normalised cell number,[2]; [12],0.96
same,normalised cell number,[2]; [13],1.04
same,activity remaining,[3],113% (inactive)
same,luciferase signal,[4],52 AU (inactive)
CC(=O)Oc1ccc(/C=C/c2cc(OC(C)=O)cc(OC(C)=O)c2)cc1,inhibition,[1],-2.26% (inactive)
same,red/green cell ratio (normalised),[2],1.01 (inactive)
same,normalised cell number,[2]; [12],0.98
same,normalised cell number,[2]; [13],1
same,activity remaining,[3],103% (inactive)
same,luciferase signal,[4],20 AU (inactive)
CC(C)(C#N)O[C@@H]1O[C@H](CO)[C@@H](O)[C@H](O)[C@H]1O,inhibition,[1],5.98% (inactive)
same,red/green cell ratio (normalised),[2],0.8 (inactive)
same,normalised cell number,[2]; [12],0.84
same,normalised cell number,[2]; [13],0.67
same,activity remaining,[3],94.3% (inactive)
same,luciferase signal,[4],92 AU (inactive)
CC1(C)C2CC(=O)[C@]3(C)C(CC[C@@]4(C)[C@H](c5ccoc5)OC(=O)C5OC543)[C@@]2(C)[C@@H](O)C[C@H]1O (stereo partly drawn),inhibition,[1],-2.4% (inactive)
same,red/green cell ratio (normalised),[2],1.04 (inactive)
same,normalised cell number,[2]; [12],0.78
same,normalised cell number,[2]; [13],0.8
same,activity remaining,[3],107% (inactive)
same,luciferase signal,[4],80 AU (inactive)
CC(=O)OC1CCC23C(=O)OC45CCC(C6=CC(=O)OC6)C4(C)CCC2C5CCC3(O)C1 (stereo not drawn),inhibition,[1],-5.39% (inactive)
same,red/green cell ratio (normalised),[2],0.32 (inactive)
same,normalised cell number,[2]; [12],0.2
same,normalised cell number,[2]; [13],0.07
same,activity remaining,[3],124% (inactive)
same,luciferase signal,[4],16 AU (inactive)
CC(=O)Oc1c2c(c(CC=C(C)C)c3c1C(=O)C1=C[C@@H]4CC5C(C)(C)OC(C/C=C(\C)C(=O)O)(C4=O)[C@@]15O3)OC(C)(CCC=C(C)C)C=C2 (stereo partly drawn),inhibition,[1],23.4% (active)
same,red/green cell ratio (normalised),[2]; [14],0.83 (inactive)
same,normalised cell number,[2]; [12],1.18
same,normalised cell number,[2]; [13],0.98
same,activity remaining,[3],120% (inactive)
same,luciferase signal,[4],140 AU (inactive)
COc1cc2ccc(=O)oc2c2ccoc12,inhibition,[1],13.8% (inactive)
same,red/green cell ratio (normalised),[2],1.01 (inactive)
same,normalised cell number,[2]; [12],0.96
same,normalised cell number,[2]; [13],0.97
same,activity remaining,[3],119% (inactive)
same,luciferase signal,[4],64 AU (inactive)
COc1cc2occc2c2oc(=O)ccc12,inhibition,[1],11.9% (inactive)
same,red/green cell ratio (normalised),[2],1.13 (inactive)
same,normalised cell number,[2]; [12],1
same,normalised cell number,[2]; [13],1.14
same,activity remaining,[3],121% (inactive)
same,luciferase signal,[4],84 AU (inactive)
O=[N+]([O-])c1ccc(O)c([N+](=O)[O-])c1,inhibition,[1],-2.82% (inactive)
same,red/green cell ratio (normalised),[2],0.86 (inactive)
same,normalised cell number,[2]; [12],1.08
same,normalised cell number,[2]; [13],0.93
same,activity remaining,[3],110% (inactive)
same,luciferase signal,[4],44 AU (inactive)
COc1cccc(C=O)c1OC,inhibition,[1],7.48% (inactive)
same,red/green cell ratio (normalised),[2]; [14],1.04 (inactive)
same,normalised cell number,[2]; [12],0.98
same,normalised cell number,[2]; [13],1.02
same,activity remaining,[3],93.4% (inactive)
same,luciferase signal,[4],60 AU (inactive)
